D3 antag – blocks the human D3 dopamine receptor | actives 2.5% (n = 360,000) | max response, negative = inhibition, % | AID 652054 | D3R cells, DiscoveRx beta-arrestin luminescence, antagonist mode; stronger effect = lower value | P35462; in the data active means max response below about -50%; inconclusive means no clear call, values can overlap the other calls
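Cells plated overnight at 1500 cells/well, then exposed to library compounds with dopamine controls for 90 minutes at 37 degrees C. DiscoveRx reagent added for 30–60 minutes at room temperature; luminescence read, quantitative HTS format.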
D3 ag – D3 dopamine receptor (human) agonism. P35462. D3R DiscoveRx beta-arrestin cells, luminescence, 90 min. actives 0.58% (n = 410,000). AID 652048. max activation, %; in the data active means max activation above about 30%
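Agonist mode: compounds and dopamine controls were applied to plated cells for 90 min at 37 degrees C after an overnight attachment at 1500 cells/well. Luminescent read-out followed 30 - 60 minutes at room temperature with DiscoveRx detection reagent.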
Giardia kill – Giardia lamblia killing. Giardia lamblia trophozoite viability. AID 540267. activity change, % at 7.66 µM, hits read low. actives 0.15% (n = 340,000); in the data active means activity change below about -80%; inconclusive means between about -30% and that limit;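 further: parasites exposed to compound for two days anaerobically before the ATP read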
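Trophozoite viability was measured as ATP-dependent luminescence, read 15-30 min after reagent addition. Before that, parasites at 100 cells/well were exposed to compounds for 48 h, anaerobically, at 37 deg C.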
B2AR arrestin – beta2AR (human) beta-arrestin recruitment activity | P07550 | beta-arrestin recruitment to beta2AR, cell-based reporter | Potency, µM (series often up to 46.1 µM), hits mostly activators | actives 0.02% (n = 330,000); active means well fitted activation curve with a large enough effect; inconclusive means small, poorly fitted or top-dose-only effect; further: nearly all actives have a fitted effect of over 65% in size
Target sequence (P07550 whole entry, looked up): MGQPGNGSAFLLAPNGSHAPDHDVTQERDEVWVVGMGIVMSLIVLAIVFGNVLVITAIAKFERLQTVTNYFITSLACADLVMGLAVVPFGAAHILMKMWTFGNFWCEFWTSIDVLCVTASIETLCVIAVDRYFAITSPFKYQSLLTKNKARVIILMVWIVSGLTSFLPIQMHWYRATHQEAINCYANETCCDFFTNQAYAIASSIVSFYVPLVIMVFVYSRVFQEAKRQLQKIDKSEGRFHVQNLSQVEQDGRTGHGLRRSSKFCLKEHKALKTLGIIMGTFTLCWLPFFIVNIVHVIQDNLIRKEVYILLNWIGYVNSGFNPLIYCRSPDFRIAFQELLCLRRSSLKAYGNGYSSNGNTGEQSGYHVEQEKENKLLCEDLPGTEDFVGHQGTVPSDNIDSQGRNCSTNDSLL
Each line names hits and unclear results; the compound was inactive in the other large screens; ! = not active in a repeat. Rows were chosen to be rich in hits. Some 2.8% of all compounds tested hit in one or more screens of this group.

Cc1cc(C)n(-c2nnc(NC(C)(C)C)nn2)n1	none
Cc1ccc(S(=O)(=O)N2CCN(c3ccccc3)CC2)cc1C(N)=O	D3 ag 34.5
COc1ccc(-n2nc3c(c2NC(=O)C24CC5CC(CC(C5)C2)C4)CS(=O)C3)cc1 (stereo not drawn)	D3 antag -56
COc1cccc(CNC(=O)c2ccc3nc(-c4ccccc4)c(-c4ccccc4)nc3c2)c1OC	none (no result: D3 antag, Giardia kill, B2AR arrestin)
COc1cc(C(=O)NC2CC3CCCC(C2)N3C2CC2)cc(OC)c1OC (stereo not drawn)	none
CC(=O)O[C@]1(C(C)=O)CC[C@H]2[C@@H]3C=C(Cl)C4=CC(=O)[C@@H]5C[C@@H]5[C@]4(C)[C@H]3CC[C@@]21C	D3 antag -84.9!
CCC(C(=O)NCCc1cc(OC)ccc1OC)n1nc(C)c2sc3ccccc3c2c1=O (stereo not drawn)	none (no result: D3 antag, Giardia kill, B2AR arrestin)
Cc1nc2ccc(S(=O)(=O)N(C)CC(=O)Nc3cccc(C(F)(F)F)c3)cc2s1	none (no result: D3 antag, Giardia kill, B2AR arrestin)
CC(CN1CCNCC1)(NS(=O)(=O)c1ccccc1)c1ccccc1 (stereo not drawn)	D3 antag -71
CC(C)Cn1cc(NC(=O)N2CCN(c3ccc(F)cc3)CC2)c2ccccc2c1=O	none (no result: D3 antag, Giardia kill, B2AR arrestin)
COc1ccc(CN2CCN(C(=O)c3cccs3)CC2)c(OC)c1OC	D3 antag -86
COc1cccc2c1O/C(=N\O)C(C(=O)Nc1cccc(Br)c1)C2 (stereo not drawn)	D3 antag -54
CSCCC(NC(=O)c1ccccc1)C(=O)NC1CC1 (stereo not drawn)	D3 ag 33.9
COc1cc(C)c(C)cc1S(=O)(=O)N1CCN(Cc2ccc3c(c2)OCO3)CC1	D3 antag -55
CCN(CCCNC(=O)c1nn(-c2ccc(OC)cc2)c(=O)c2c1c1ccccc1n2C)c1cccc(C)c1	none (no result: D3 antag, Giardia kill, B2AR arrestin)
O=C(N/N=C/c1ccc(Cl)c([N+](=O)[O-])c1)c1cc(-c2ccc3c4c(cccc24)CC3)n[nH]1	D3 antag -58
CCOc1ccc(S(=O)(=O)Nc2cccc(-c3ccc(N4CCCC4)nn3)c2)cc1	none (no result: D3 antag, Giardia kill, B2AR arrestin)
Cc1ccc(OCCCCNC2CCCCC2)c(C)c1	D3 antag -79
C=C1C(=O)[C@]23C[C@H]1CCC2[C@]1(C)CCC[C@@](C)(C(=O)O)C1C[C@@H]3O (stereo partly drawn)	D3 antag -89 (no result: Giardia kill, B2AR arrestin)
COc1ccc(C[C@H]2CN3C(=NC[C@H]3C)N2CCNC(=O)c2ccc(C)c(Br)c2)cc1	D3 antag -57
Cc1nc(N2CCOCC2)c2c(C(=O)N3CCN(c4cc(Cl)ccc4C)CC3)c(C)oc2n1	none (no result: D3 antag, Giardia kill, B2AR arrestin)
Cc1ccc(S(=O)(=O)N(CC(=O)NCc2cccs2)c2ccccc2)cc1	D3 antag -66
Cn1c(=O)[nH]c2cc(-c3noc(-c4ccc(C#N)cc4)n3)ccc21	none (no result: D3 antag, Giardia kill, B2AR arrestin)
CN(C(=O)CSc1nc2ccc(NC(=O)c3cccc(F)c3)cc2s1)c1ccccc1	none (no result: D3 antag, Giardia kill, B2AR arrestin)
Cc1cc(C)n(-c2nc(NC(C)(C)C)nc(NC(C)(C)C)n2)n1	D3 antag -62, B2AR arrestin inconclusive
O=C(O)CC/C(=N\Nc1ccc(S(=O)(=O)N2CCCC2)cc1[N+](=O)[O-])c1cccs1	none
Cc1ccc(C(C)C)c(OCCN(C)C)c1	D3 antag -75
O=S(=O)(c1ccc2ccccc2c1)N1CCN(C2CCN(Cc3ccccc3)CC2)CC1	D3 antag -61
COc1cc(C(C)=O)ccc1OCCCN1CCC(c2noc3cc(F)ccc23)CC1	none (no result: D3 antag, Giardia kill, B2AR arrestin)
O=C(CN1CCN(c2cccc(Cl)c2)CC1)Nc1nccs1	none
CC(C)(C)OC(=O)N1CCC(c2c(C(=O)NCCc3ccccc3)cnn2-c2ccc(F)cc2)CC1	none (no result: D3 antag, Giardia kill, B2AR arrestin)
C#CCOCCOCCOCCNc1nc(N2CCN(C(=O)[C@H]([C@@H](C)CC)n3cc([C@@H](N)CC(C)C)nn3)CC2)nc(N2CCN(C(=O)[C@H](Cc3ccc(O)cc3)n3cc([C@@H](N)C(C)CC)nn3)CC2)n1 (stereo partly drawn)	D3 antag -50
O=C(CSc1nc2c([nH]c3ccccc32)c(=O)n1-c1ccc(F)cc1)NC1CCCCC1	none (no result: D3 antag, Giardia kill, B2AR arrestin)
CN1/C(=C\C=C2/SC(=S)NC2=O)C(C)(C)c2ccccc21	D3 antag -53
Cc1ccc(-n2c(C)cc(C(=O)CSc3n[nH]c(N)n3)c2C)cc1	D3 ag 39
CC(C)(C)OC(=O)NC(Cc1ccccc1)C(=O)NC1COC2CC(n3ccc(=O)[nH]c3=O)OC12 (stereo not drawn)	none (no result: D3 antag, D3 ag, B2AR arrestin)
O=C(NCc1cccc(C(F)(F)F)c1)c1[nH]c(C(F)(F)F)nc1-c1ccccc1	D3 antag -63.0 (no result: Giardia kill, B2AR arrestin)
COC(=O)c1ccc(Cl)cc1NC(=O)N1CCC(CN2CCC(C)CC2)CC1	none (no result: D3 antag, Giardia kill, B2AR arrestin)
O=C(Nc1ccc(NC(=O)c2cccc([N+](=O)[O-])c2)cc1)c1cccc([N+](=O)[O-])c1	none
CC(=O)c1ccc(C(=O)N2CCc3c([nH]c4ccccc34)C2c2cccc(C)n2)s1 (stereo not drawn)	D3 antag -56
Cc1ccc(S(=O)(=O)NC(=O)N[C@@H](C)Cc2ccccc2)cc1	none (no result: D3 antag, Giardia kill, B2AR arrestin)
C=C1CC[C@H](O)C/C1=C\C=C1/CCC[C@]2(C)[C@@H]([C@H](C)CCCC(C)C)CC[C@@H]12	none (no result: D3 antag, Giardia kill, B2AR arrestin)
Fc1cc(F)nc(NCc2ccccc2)n1	D3 ag 37
CN(C(=O)c1ccc(NC(=O)Cc2ccc(NC(=O)C3CCN(C(=O)c4ccccc4)CC3)cc2)cc1)C1CC1	D3 antag -99
CCOC(=O)c1cccc(NC(=O)C(CC(C)C)N2Cc3ccccc3C2=O)c1 (stereo not drawn)	none (no result: D3 antag, Giardia kill, B2AR arrestin)
COc1ccc(N2C(=O)Cc3cc(OC)c(OC)cc3C2c2ccc(F)cc2)cc1 (stereo not drawn)	none (no result: D3 antag, Giardia kill, B2AR arrestin)
Cc1ccccc1OCC(O)CNCCOc1ccc(C(N)=O)cc1 (stereo not drawn)	none (no result: D3 antag, Giardia kill, B2AR arrestin)
O=C(NCCc1nc2ccccc2n1CCOc1ccccc1)C1CCCCC1	none (no result: D3 antag, D3 ag, B2AR arrestin)
CCCCCC=CCC=CCCCCCCCC(=O)OCC	none (no result: D3 antag, Giardia kill, B2AR arrestin)
Cc1nc(N2CCN(c3ccccn3)CC2)c2c(C)c(C(=O)Nc3c(C)cc(Br)cc3C)sc2n1	none
CCCCN(CC)CCNC(=O)CCC(=O)Nc1ccc2nc(N3CCN(C)CC3)cc(C)c2c1	D3 antag -57
CC(C)[C@@H]1CC[C@@H](C)C[C@H]1OC(=O)c1ccccc1O	none (no result: D3 antag, Giardia kill, B2AR arrestin)
CCOc1c(CNCCCSc2nc(C)cc(C)n2)cccc1OC	none
O=C(OCC(COC(=O)c1cccnc1)(COC(=O)c1cccnc1)COC(=O)c1cccnc1)c1cccnc1	none (no result: D3 antag, Giardia kill, B2AR arrestin)
Cc1ccc(CN2CCN(/N=C/c3cccs3)CC2)cc1	D3 antag -59
Cc1ccc(-n2nc(C)c3c2OC(N)=C(C#N)C3c2ccncc2)cc1 (stereo not drawn)	none
Cc1ccc(C(=O)COC(=O)c2ccncc2)cc1[N+](=O)[O-]	D3 antag -92
OCCC1CN(Cc2cc3c(cc2Cl)OCO3)CCN1C1CCCC1 (stereo not drawn)	D3 antag -53.5
O=C(CCN1CCC(c2ccccc2)C1)c1ccc2c(c1)OCCO2 (stereo not drawn)	D3 antag -66
O=c1oc2cc([N+](=O)[O-])ccc2nc1/C=C(\O)c1cccc(Br)c1	D3 antag -56
Cc1ccc(Cn2c(=O)c3ccccc3n3c(CCC(=O)NCCN4CCOCC4)nnc23)cc1	none
COc1ccc(OCC(O)CNCCOc2ccccc2OC)c(C(C)(C)C)c1 (stereo not drawn)	D3 antag -81
CCOc1ccc(-c2nc(CSCC(=O)NCc3ccc(Cl)cc3)c(C)o2)cc1	D3 ag 32 (no result: D3 antag, Giardia kill, B2AR arrestin)

Source: PubChem (National Center for Advancing Translational Sciences (NCATS))
